The values that follow come from PubChem BioAssay (NCI).

Compounds without any hit were thinned out: in the full panel of roughly 83,000, 20% have a hit.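 The test compound was applied at a single concentration to cells in 96-well plates for 48 hours, and percent growth was recorded.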 Values without a mark were called inactive. Active and inactive are the calls of the source. Rule for the calls: active = growth percent below 10; inactive = the rest.

The subject of one experiment is HS 578T breast. In words: NCI-60 one-dose screen, 48 h (100 = growth as untreated, 0 = no growth, -100 = all killed). The note with it: 10 µM.
Regarding `CC(C)OC(=O)c1ccc([N+](=O)[O-])cc1`, the growth was 112%. Same read-out and setting: the figure for `COc1cc(CN2CCO[C@H](COc3cccc(F)c3)C2)ccc1Cl` is 51.7%. On the same count and under the same terms, the value for `COc1cc(NC(C)CCCN)c2ncccc2c1Oc1ccc(Cl)cc1` (stereo unspecified) was 70%; that for `OC(c1cc(-c2ccc(C(F)(F)F)cc2)nc(-c2ccc(C(F)(F)F)cc2)c1)C1CCCCN1` (stereo unspecified) was -55.5% (active); that for `C=CCn1c(C)nc2cc(Nc3nc(Nc4ccc5nc(C)n(CC=C)c5c4)nc4ccccc34)ccc21` was 100%. Still for that read-out and setting: the value for `Fc1ccc2c(CN3CCO[C@H](COc4cccc(Cl)c4)C3)c[nH]c2c1` was 64.8%.

For a further experiment, the system named is NCI/ADR-RES ovarian. The experiment is described as above. The note with it: 10 µM unless noted.
On to `Cn1nc(C(F)(F)F)cc1-c1cc(Cl)c(OCc2ccc(Cl)cc2)c(-c2ccc(Cl)c(C(F)(F)F)c2)c1O`, for which the growth was 1.22% (active). With `CC(=O)O[C@H]1[C@H](CC#CC#CC[C@@H]2C[C@]3(C)[C@H]4CC=C5[C@H]6[C@@H](C)[C@H](C)CC[C@]6(C(=O)NCCN(CCN)CCN)CC[C@@]5(C)[C@]4(C)CC[C@H]3C(C)(C)[C@H]2OC(C)=O)C[C@]2(C)[C@H]3CC=C4[C@H]5[C@@H](C)[C@H](C)CC[C@]5(C(=O)NCCN(CCN)CCN)CC[C@@]4(C)[C@]3(C)CC[C@H]2C1(C)C`, the growth was 49.2%. `CC(=O)c1ccc(Nc2nc(Cl)nc(Oc3c(Cl)cccc3Cl)n2)cc1`: the growth was 93.6%.

`Oc1[nH]c2ccccc2c1/C=c1/ccc2c(c1)N=C(c1ccc(C(F)(F)F)cc1)N=2`: the growth is 69.1%. Still for that read-out and setting: the value for `Brc1cccc(-n2ncc3c(Nc4ccc(-c5nnc(-c6ccccc6)o5)cc4)ncnc32)c1` was 98.6%.
